# This is one part of a sample in which hits are shown more often than they occur.
# Mtb RmlCD inh: inhibitors of Mycobacterium tuberculosis RmlC and RmlD coupled enzymes; inhibition, % at 3.6 µM; AID 1533; RmlC+RmlD coupled enzyme assay, percent inhibition; primary screen in compound mixtures; actives 0.03% (n = 160,000); P9WH09+P9WH11; in the data active means inhibition mostly above about 34%, no sharp cut-off
# Target sequence (P9WH09 whole entry, looked up): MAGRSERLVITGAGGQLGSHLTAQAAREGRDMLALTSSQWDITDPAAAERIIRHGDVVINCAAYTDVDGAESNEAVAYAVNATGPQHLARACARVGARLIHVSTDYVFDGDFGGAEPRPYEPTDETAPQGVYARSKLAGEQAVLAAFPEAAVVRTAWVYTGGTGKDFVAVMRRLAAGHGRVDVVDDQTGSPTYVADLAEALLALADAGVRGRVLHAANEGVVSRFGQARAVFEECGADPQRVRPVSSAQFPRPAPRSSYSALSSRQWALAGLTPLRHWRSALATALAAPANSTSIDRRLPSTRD
# Target sequence (P9WH11 whole entry, looked up): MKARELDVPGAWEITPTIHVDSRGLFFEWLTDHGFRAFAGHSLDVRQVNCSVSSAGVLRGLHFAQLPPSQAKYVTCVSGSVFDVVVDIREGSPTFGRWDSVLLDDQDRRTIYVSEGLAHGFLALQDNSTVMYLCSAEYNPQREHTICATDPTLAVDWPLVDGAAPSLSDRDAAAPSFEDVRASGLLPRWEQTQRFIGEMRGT
# An asterisk follows results filed as active.
SMILES,Mtb RmlCD inh
Cc1cccc(C(=O)N(Cc2nc3ccccc3c(=O)[nH]2)C2CCCCC2)c1,8
Cc1c(Cc2ccccc2)c(=O)oc2cc(OC(=O)c3ccccc3)ccc12,-7
COc1ccc(C)cc1-n1cnnn1,-12
CC(C)c1ccc(NC(=O)c2cccc(Br)c2)cc1,8
CCCCc1c(C)c2ccc(OCC(C)=O)cc2oc1=O,4
CCN1CCN(c2c(Cl)cccc2NC(=O)c2ccc([N+](=O)[O-])cc2)CC1,-15
COc1ccccc1NC(=O)COn1nnc2ccc(S(=O)(=O)N3CCOCC3)cc21,-8
COc1cccc2cc(C(C)OC(=O)Nc3ccc(C)cc3)oc12 (configuration not stated),-11
COc1ccc(-c2cc(=Nc3ccc(C)cc3)c3ccccc3o2)cc1,0
Cc1cc(=O)oc2cc(NC(=O)C3CCCC3)ccc12,-12
CN(C)c1cccc(C(=O)OCc2cc(=O)oc3cc(O)ccc23)c1,11
CC12CN(C(=S)Nc3ccccc3)CC(C)(CN(C(=S)Nc3ccccc3)C1)C2=O,12
CCn1c(C)nc2cc(C(=O)N/N=C(\C)c3ccc(OC)cc3O)ccc21,37*
O=C(COc1ccc(-c2ccccc2)cc1)N1CCCC1,-14
Cc1ccc(C2C(C#N)=C(N)N(c3cccnc3)C3=C2C(=O)CCC3)c(C)c1 (configuration not stated),-8
O=C(O)c1ccc(N/N=C2/CCCc3ccccc32)cc1,7
COc1ccc(-c2cc(=NCCC(=O)O)c3cc(C)ccc3o2)cc1,32*
CCOC(=O)CC(=O)CSc1nc(CC)c(C)cc1C#N,36*
O=C(NC1=NN(c2ccccc2)CC1)Nc1ccccc1F,5
Cc1noc(C)c1C1(O)CCCCCCCCCCC1,7
O=C(COC(=O)c1c(Cl)ccc(Cl)c1Cl)NC1CCS(=O)(=O)C1 (configuration not stated),8
CC1CN(S(=O)(=O)c2cccc(C(=O)OCC(=O)c3cccs3)c2)CC(C)O1 (configuration not stated),-1
COC(=O)/C(=C/Nc1cccc2ccccc12)[N+](=O)[O-],100*
CC1CCCCN1C(=O)COc1ccc(F)cc1 (configuration not stated),8
O=C(Nc1ccc(S(=O)(=O)Nc2ncccn2)cc1)c1cccc(S(=O)(=O)N2CCOCC2)c1,9
SMILES,Mtb RmlCD inh
Nc1ccc(S(=O)(=O)N2CCCC2)cc1Cl,-1
COc1ccccc1NC(=O)C/C(C)=N/NC(=O)COc1c(Br)cc(Br)cc1OC,15
COCCCn1c(=O)/c(=C\c2ccc(OC(F)F)c(OC)c2)s/c1=C(/C#N)C(=O)NCCOC,66*
CN(C)CCNC(=O)CNC(=S)N(CCCN1CCOCC1)Cc1cccs1,-12
Cc1nonc1C1CCCN1Cc1cn[nH]c1-c1ccc(-c2ccccc2)cc1 (configuration not stated),1
CNC(=S)N/N=C/c1cc(Br)cc(Br)c1O,-8
CCC(=O)NNC(=O)c1cc(COc2cc(Cl)cc(Cl)c2)on1,34
CN(C)S(=O)(=O)c1ccc(S(=O)(=O)Nc2ccc3c(c2)oc2ccccc23)cc1,-1
Cc1cc(C)n(C(=O)CCCn2nc(C)c([N+](=O)[O-])c2C)n1,-12
CC1(C)CC(=O)C(C(=O)/C=C/c2ccco2)C(=O)C1,-1
CCC(=O)Oc1ccc2c(C)c(Cl)c(=O)oc2c1,43*
O=C(Nc1nc(-c2ccc(Oc3ccccc3)cc2)cs1)C1=COCCO1,1
COc1cc(/C=N/NC(=O)c2ccncc2)ccc1OCc1cnc(Cl)s1,-14
COc1ccc(Oc2c(C)oc3c(CN4CCOCC4)c(O)ccc3c2=O)cc1,5
Cc1ccc(OCCn2cnc3ccccc3c2=O)c([N+](=O)[O-])c1,-3
CCOc1ccc(-n2c(=O)[nH]cc(C(=O)Nc3ccc(OC)c(OC)c3)c2=O)cc1,-2
Cc1ccc(C(=O)O)cc1N=Cc1cc(Br)cc(Br)c1O,45*
O=C(CN1CCc2ccccc21)NN1CC(=O)N(c2ccc(Cl)cc2)CC1=O,-4
OCc1nc2ccccc2n1/N=C/c1cccs1,1
O=C1c2cnc3nc(SCc4ccc(Cl)cc4)nn3c2CC2c3ccccc3CCN12 (configuration not stated),-6
Oc1cccnc1CCc1ccccc1,-7
CCN(CC)C(=O)n1cnc(-c2ccccc2)c1-c1ccccc1,-7
COc1ccc(CNC(=O)c2cc(C)nn2-c2ccccc2)cc1,-14
O=C(COC(=O)c1ccc([N+](=O)[O-])o1)Nc1cccc2ccccc12,-4
COCCNC(=S)N(C)C1(c2ccccc2Cl)CCCCC1=O (configuration not stated),8
SMILES,Mtb RmlCD inh
CCOC(=O)CC(=O)CSc1nc2ccc(C)cc2cc1C#N,-13
Cc1cc(=O)oc2cc(NS(=O)(=O)c3ccccc3)ccc12,43*
COc1cccc(NC(=O)Cn2c(=O)n(-c3ccccc3)c(=O)c3sccc32)c1,-7
COc1ccccc1NC(=S)NC(NC(=O)CC(C)C)C(Cl)(Cl)Cl (configuration not stated),5
O=C(CNc1cccc2ccccc12)N/N=C/c1ccc([N+](=O)[O-])cc1,-1
COc1ccc(-c2cc(=NC(CC(C)C)C(=O)O)c3cc(C)ccc3o2)cc1 (configuration not stated),-9
Cc1cccc(N/C=C(\[N+](=O)[O-])S(=O)(=O)c2ccccc2)c1C,1
O=C(c1cc(-c2cccs2)nc2ccccc12)N1CCN(c2ccccc2O)CC1,7
Cc1noc(NS(=O)(=O)c2ccc(NC(=O)C34CC5CC(C3)CC(n3cnc(Br)n3)(C5)C4)cc2)c1C,-14
Cc1oc2c(CN3CCOCC3)c(O)ccc2c(=O)c1-c1ccccc1,66*
O=c1[nH]cnc2sc3c(c12)CCC3,4
CC1CN(S(=O)(=O)c2cccc(C(=O)OCc3cc(=O)oc4cc(O)ccc34)c2)CC(C)O1 (configuration not stated),64*
Cc1oc2c(CN3CCCC3)c(O)ccc2c(=O)c1Oc1ccccc1Br,9
CCn1c(C)nc2cc(C(=O)N/N=C(\C)c3ccc(N4CCOCC4)cc3)ccc21,9
COc1cc(CNc2ccc(N3CCN(C(C)=O)CC3)cc2)ccc1OCc1ccc(F)cc1,11
COc1ccc(-c2nc(NC(=O)c3n[nH]c(=O)c4ccccc34)sc2C)cc1,0
COc1ccc(-n2c(=O)/c(=C\c3cccs3)s/c2=C(/C#N)C(=O)NCCN2CCOCC2)cc1,0
CCN(Cc1ccncc1)Cc1cn(C)nc1-c1ccc(Oc2ccccc2)cc1,-8
CSc1ccc(CN(C)CC(=O)NC(C)c2ccccc2)cc1 (configuration not stated),23
O=C(Nc1nccs1)c1cccc(NC(=O)C(F)(F)F)c1,-7
CCn1c(C)nc2cc(C(=O)N/N=C/c3ccc(OC)cc3)ccc21,4
COCCCn1c(=O)/c(=C\c2ccccc2OC(F)F)s/c1=C(/C#N)C(=O)NC(C)C,-8
CNC(=S)/N=C/NOCc1c(Cl)cccc1Cl,4
CCOP(=O)(OCC)C(Nc1ccccc1)c1ccccc1C(F)(F)F (configuration not stated),-13
Cc1cccc(N=Cc2cc(Br)cc(Cl)c2O)c1,-15
CCc1nc(SCC(=O)O)c(C#N)cc1C,11

# High-throughput results deposited in PubChem BioAssay by PCMD.
